Sampled rows, rich in hits. Any-hit rate of the full collection: about 2.6%.
LGR2 antag: Drosophila LGR2 receptor signaling inhibition; inhibition, % at 9.99 µM; 380,000 tested, 0.35% active; HEK293 LGR2, CRE-luciferase, bursicon-stimulated, 4 h;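 active means drop in luminescence signal, shown as inhibition above about 50% in the replicate tests, limit read from the data, passing the limit was not always enough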;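 further: agonist challenge used bursicon conditioned medium at about half maximal strength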
TROY signal inh: blocks TROY-dependent signaling in reporter cells; 360,000 tested, 0.98% active; inhibition, % at 10 µM; Q293 LMP1-TROYcd NF-kB luciferase reporter, 4 h;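 active means compounds whose plate-normalised and pattern-corrected inhibition of the luciferase reporter signal at the single screening dose is 50% or more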
EWS-Fli block: inhibitors of EWS/Fli oncoprotein transcriptional activity; A673 NR0B1-luciferase reporter, viability-normalised; inhibition, % at 12.6 µM; 350,000 tested, 0.67% active;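 active means mean inhibition of at least 50% after viability correction, with every replicate also passing that limit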;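 further: firefly luciferase signal divided by Alamar Blue viability fluorescence both relative to DMSO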
TWEAK-Fn14 inh: blocks TWEAK-Fn14 interaction in a reporter cell assay | TWEAK-stimulated Fn14 reporter cells, luciferase luminescence, 8 h | inhibition, % at 10 µM | 360,000 tested, 2% active | AID 1159606; in the data active means inhibition above about 50%
KKLEB cytotox: CF airway cell cytotoxicity counter-screen | KKLEB CF airway cells viability, ATPlite luminescence, overnight; stronger effect = lower value; cells stimulated with P. aeruginosa culture filtrate | activity change (cytotoxicity), % at 5 µM | 360,000 tested, 0.36% active | AID 602141;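 active means corrected activity change at or below -50% at 5 µM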
CF NFkB inh: inhibitors of cystic fibrosis induced NF-kB; inhibition, % at 5 µM; KKLEB NF-kB-GFP reporter, PAF-induced, GFP fluorescence overnight; 360,000 tested, 0.86% active;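 active means at least 50% inhibition at 5 µM, scaled per plate between neutral and stimulator controls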;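 further: PAF is a Pseudomonas aeruginosa culture filtrate used as stimulus; plate controls were PAF-stimulated DMSO wells for no effect and unstimulated DMSO wells for full effect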
* hit, by the source's call; ? = inconclusive; nt = no result shown.

SMILES | LGR2 antag | TROY signal inh | EWS-Fli block | TWEAK-Fn14 inh | KKLEB cytotox | CF NFkB inh
Cc1c(N=C2NC(=O)/C(=C/c3ccc(O)cc3)S2)c(=O)n(-c2ccccc2)n1C | -7 | -32 | nt | 2 | 15 | -19
O=C(Cc1ccccc1)N1C[C@@H]2[C@H](c3ccccc31)[C@@H](CO)N2C(=O)C1CCCC1 | 12 | nt | -1 | nt | nt | nt
Cc1noc(C)c1NC(=O)Nc1ccc2c(c1)C(=O)N([C@H](C)CO)C[C@@H](C)[C@H](CN(C)S(=O)(=O)c1c(C)noc1C)OCCCC[C@H](C)O2 | -2 | nt | -13 | nt | nt | nt
C[C@@H]1CCCCO[C@H](CN(C)C(=O)C2CCCCC2)[C@H](C)CN([C@@H](C)CO)C(=O)c2cc(NC(=O)Nc3ccc(C(F)(F)F)cc3)ccc2O1 | 4 | nt | -9 | nt | nt | nt
COc1ccc(OC)c(S(=O)(=O)Nc2ccc(O)c3ccccc23)c1 | nt | 12 | nt | -3 | -15 | 64*
Cc1cc(Cl)n2c(nc3cc(F)c(F)cc32)c1C#N | 31 | 36 | 58* | 69* | -69* | 89*
Cc1nc(SCC(=O)c2ccc(F)c(F)c2)[nH]c(=O)c1Oc1ccc(Cl)cc1 | 7 | 53* | 5 | -19 | 0 | -3
NCCCCCCNC(=O)[C@@H]1C[C@@H]2C(=O)N[C@@H](Cc3ccccc3)C(=O)N2[C@@H]1c1ccc(O)cc1 | nt | nt | -13 | nt | nt | nt
Cc1ccccc1N(CC(=O)NCc1ccco1)C(=O)CCC(=O)Nc1nccs1 | 11 | -9 | 4 | 81* | 0 | -16
Cc1ccc(NC(=O)Nn2cnnc2)cc1Cl | 6 | 3 | nt | 9 | -1 | -4
COc1cc(/C=C2\SC(=N)N(c3ccc(F)cc3)C2=O)ccc1O | -29 | 14 | 0 | 52* | -40 | 62*
CCCNC(=O)N(C)C[C@@H]1Oc2cc(C#C[C@H](C)O)ccc2S(=O)(=O)N([C@H](C)CO)C[C@@H]1C | -2 | nt | -6 | nt | nt | nt
Nc1[nH]c(C(=O)c2ccccc2)c(-c2ccc(Br)cc2)c1C(=O)c1ccc(Br)cc1 | -3 | 18 | -2 | 91* | nt | nt
O=c1[nH]c(CSc2ccccn2)nc2c1oc1ccccc12 | 80* | 46 | 28 | 65* | 0 | 10
O=C(NNC(=O)c1ccco1)c1ccccc1 | -7 | -2 | -49 | 5 | -12 | 10
Fc1ccc(N2CCN(c3ncnc4c3nnn4Cc3ccccc3Cl)CC2)cc1 | nt | 37 | nt | 65* | -7 | 9
COc1ccc(-c2ccc3oc(-c4ccsc4)cc(=O)c3c2)cn1 | -24 | 63* | -95 | -25 | -15 | -40
C[C@H](CO)N1C[C@H](C)[C@H](CN(C)CC2CCCCC2)Oc2c(NC(=O)Nc3ccc(C(F)(F)F)cc3)cccc2C1=O | 6 | nt | -1 | nt | nt | nt
Oc1ccccc1C1NN=C(c2ccccc2)S1 (stereo not given) | 36 | -21 | -18 | 56* | -16 | 9
COc1ccc2c3c([nH]c2c1)[C@@H](CO)N(C(C)=O)CC31CCN(C(=O)Nc2c(C)noc2C)CC1 | -10 | nt | 1 | nt | nt | nt
CN(C)CCCNC(=S)NCC(c1ccc(Cl)cc1Cl)c1c[nH]c2ccccc12 (stereo not given) | -2 | 0 | 62* | -46 | -2 | 18
CC(Sc1ccc(Cl)cc1)C(=O)Nc1ccc2c(c1)OCO2 (stereo not given) | nt | -22 | nt | -7 | -4 | -1
Cc1ccc(S(=O)(=O)N(C)C[C@@H]2Oc3ccc(NC(=O)Nc4c(C)noc4C)cc3C(=O)N([C@@H](C)CO)C[C@@H]2C)cc1 | -8 | nt | -1 | nt | nt | nt
CCCc1nc2ccccc2c(C(=O)OCC(=O)Nc2ccc(S(=O)(=O)N3CCOCC3)cc2)c1CC | nt | 78* | nt | 37 | 5 | 13
O=C1NC(=NCc2ccccc2)S/C1=C/c1ccc(O)cc1 | 9 | -2 | nt | 9 | -43 | 53*
COC(=O)CCn1c(C)cc(C(=O)COc2ccccc2C(N)=O)c1C | 24 | 23 | 9 | 53* | 4 | 1
C[C@H](CO)N1C[C@H](C)[C@@H](CN(C)CC2CCOCC2)Oc2cc(C#C[C@@H](C)O)ccc2S1(=O)=O | -7 | nt | 7 | nt | nt | nt
Cn1nnnc1Sc1ncnc2scc(-c3ccc(-c4ccccc4)cc3)c12 | 10 | 4 | -5 | 78* | -63* | 88*
CCCCN(CCCC)S(=O)(=O)c1ccc(NC(=O)c2ccc([N+](=O)[O-])cc2Cl)cc1 | ? | 31 | nt | 63* | -17 | 22

Screening data deposited in PubChem by several laboratories.
